Records with an inconclusive call do not appear. A call without a number means that no potency is given here. Calls of active or inactive are those of the source. Calls follow the shape of the dose curve; as a rule, active = well fitted inhibition curve with a large enough effect; inconclusive = small, poorly fitted or top-dose-only effect; inactive = flat fitted curve, though single readings scatter.

The target in the assay is Calcium and integrin-binding protein 1 (Homo sapiens) (UniProt Q99828). Description: Primary qHTS for Identification of Calcium Integrin Binding Protein 1 (CIB1) Competitor (AID 1508620).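 Also: GST tagged CIB1 binding a fluorescein labelled alphaIIb integrin peptide tracer; top concentration of the series differs between compounds.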 The settings on record: CIB1-GST / FITC-alphaIIb peptide fluorescence polarization; series mostly up to 114 µM. The method, boiled down: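 CIB1-GST (1 uM final) and compound incubated 15 min at room temperature before adding FITC-alphaIIb peptide tracer (100 nM final). Competition for binding read by fluorescence polarization (ex 480, em 540) after another 15 min at room temperature.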
Chain of Calcium and integrin-binding protein 1 (Homo sapiens) (Q99828 whole entry, looked up): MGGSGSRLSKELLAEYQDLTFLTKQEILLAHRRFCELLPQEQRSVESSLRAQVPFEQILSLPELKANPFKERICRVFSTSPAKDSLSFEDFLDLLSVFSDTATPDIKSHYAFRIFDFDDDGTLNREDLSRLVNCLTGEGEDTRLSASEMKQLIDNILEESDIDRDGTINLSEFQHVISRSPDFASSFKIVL
In general terms: qHTS replaces the single test concentration by a dilution series.
As for `CCOC(=O)c1ccc2c(c1)c(C(C)=O)c(C)n2-c1ccc(OC)cc1`, the Potency result was “inactive”.

`c1c[nH]c(CNc2ncnc3ccc(-c4ccoc4)cc23)n1`: the Potency entry was “inactive”.

Turning to `COc1cc(O)c(C(CC(=O)N2CCCC(c3ccccc3)C2)c2ccc3c(c2)OCO3)c(OC)c1` (centres undefined), the Potency result was “inactive”.

In the case of `N#CNC(=O)c1ccc(-n2cccc2/C=C2\NC(=O)N(CC(=O)Nc3cccc(F)c3)C2=O)cc1`, the Potency entry is “inactive”.

Turning to `COc1cccc(CNc2ccc(S(=O)(=O)Nc3ccc(-c4ccccc4)cc3)cc2)c1O`, the Potency entry was “inactive”.

On to `COc1ccc(C2N(Cc3ccccc3)C(=O)c3ccccc3N2C)cc1COc1ccc(NC(C)=O)cc1` (centres undefined), for which the Potency result was “inactive”.

In the case of `Cc1ccc(NS(=O)(=O)c2ccc(Cl)cc2)cc1C`, the Potency result is “inactive”.

In the case of `COc1ccc(C2Nc3ccccc3C(=O)N2Cc2ccncc2)cc1COc1ccc(NC(C)=O)cc1` (centres undefined), the Potency result was “inactive”.

`O=C(Nc1nnc(COc2ccc(Cl)cc2)s1)c1cccs1`: the Potency result was “inactive”.

In the case of `Cc1ccc(CN(C)c2ncnc3ccc(-c4ccc(CO)o4)cc23)o1`, the Potency result is “inactive”.

With `CC(=O)Nc1ccc(NC(=O)c2cnn3c(C)cc(C)nc23)cc1`, the Potency entry was “inactive”.

Regarding `COc1cc(Cl)c(C)cc1NC(=O)C(OC(=O)CNC(=O)c1ccccc1)c1ccccc1` (centres undefined), the Potency entry is “inactive”.

In the case of `COc1cccc(NC(=S)N2CCN(c3ncc(C(F)(F)F)cc3Cl)CC2)n1`, the Potency result was “inactive”.

Regarding `Oc1ccc(CCc2ccccc2F)c2cccnc12`, the Potency result was “inactive”.

As for `Cc1ccccc1C(=O)N1CCc2cc(-c3nc(NC(=O)Cc4ccc5ccccc5c4)sc3C)ccc21`, the Potency entry was “inactive”.

Turning to `Fc1ccc(-c2ccc(Nc3nc(-c4ccncc4)nc4ccccc34)cc2F)c(Cl)c1`, the Potency entry was “inactive”.

Regarding `O=C(Cc1ccc(Cl)c(Cl)c1)Nc1ccc([S+](=O)([O-])Nc2ccc([N+](=O)[O-])cc2)cc1`, the Potency result is “inactive”.

Consider `CC(C)(C)OC(=O)N1CCN(c2ncc(NCc3ccc(-c4ccc(C#N)cc4)o3)cn2)CC1`, for which the Potency result was “inactive”.

Turning to `O=C(O)c1ccc(-c2ccc3ncnc(NCC4CCCO4)c3c2)o1` (centres undefined), the Potency entry was “inactive”.

As to `O=[S+]([O-])(Nc1ccccc1)c1ccc(NCc2cccc(C(F)(F)F)c2Cl)cc1`, the Potency entry was “inactive”.

For the compound `Cc1ccc(-c2ccc(=O)n(CC(=O)NCCc3ncc[nH]3)n2)cc1`, the Potency entry was “inactive”.

Take `CC(Cc1cnccn1)Nc1cnc2c(O)ccc(C(=O)O)c2c1` (centres undefined): the Potency result is “inactive”.

For `COc1cccc(CC(=O)Nc2nc(-c3ccc4c(c3)CCN4C(=O)c3ccccc3C)c(C)s2)c1`, the Potency entry is “inactive”.

Take `Cn1nnnc1Sc1ncnc2scc(Br)c12`: the Potency result was “inactive”.

As for `CN(CC(F)(F)F)c1nc(NCc2ccc(-c3cccnc3)cc2)c2ccccc2n1`, the Potency result was “inactive”.

On to `COc1ccc(OC)c(C2=Nn3c(nnc3-c3ccc(OC)c(OC)c3)SC2)c1`, for which the Potency entry was “inactive”.

Regarding `O=C1CCc2cc(S(=O)(=O)NCc3ccccc3)ccc2N1`, the Potency entry is “inactive”.

`NC(=O)C1CCN(c2nc(-c3ccc4occc(=O)c4c3)cs2)CC1`: the Potency result was “inactive”.

As for `Cc1ccc(OCCn2c(CCNC(=O)/C=C/c3ccccc3Cl)nc3ccccc32)cc1`, the Potency entry was “inactive”.

On to `Fc1ccc(-c2ccc(CNc3nc(-c4ccccc4C(F)(F)F)nc4ccccc34)cc2)cc1C(F)(F)F`, for which the Potency result was “inactive”.

Regarding `CCN1CCN(C(=S)c2ccc(O)cc2)CC1`, the Potency entry was “inactive”.

Consider `O=C1CCCC2=C1C(c1[nH]ncc1Cl)NC(=NCc1ccco1)N2` (centres undefined), for which the Potency entry is “inactive”.

On to `COc1cc(-c2ccc3ncnc(NCc4nc(C)cs4)c3c2)cc(OC)c1OC`, for which the Potency entry was “inactive”.

In the case of `FC(F)(F)c1ccc(-c2nc(NCc3ccc(-c4ccnc(C(F)(F)F)c4)cc3)c3ccccc3n2)cc1`, the Potency entry was “inactive”.

`CC(=O)Nc1sc2c(c1-c1ccc(Cl)cc1)CCNC2`: the Potency result is “inactive”.

Turning to `Cc1ccc2oc(NC3=NC4(CCCC4)C4=C(CCCC4=O)N3)nc2c1`, the Potency result is “inactive”.

For `Cc1cc(C)nc(NC(=S)N2CCN(c3cccc(S(C)=O)c3)CC2)c1` (centres undefined), the Potency result is “inactive”.

Consider `Cc1cc2c(s1)c1cnn(Cc3c(F)c(F)cc(F)c3F)c(=O)c1n2C`, for which the Potency result was “inactive”.

As for `CC(=O)NC(c1cccs1)c1cc(F)c2cccnc2c1O` (centres undefined), the Potency result is “inactive”.

(Values after PubChem BioAssay (NCATS).)
